From PubChem BioAssay (EPA / NIEHS)
Results filed as inconclusive are left out. The source made the active and inactive calls. Rule for the calls, unless noted: active = hit-call score of the fitted dose curve at least 0.9, where 1 is the maximum; inactive = score below 0.9.

Assays:
[1] = molecular target: Aryl hydrocarbon receptor (Homo sapiens) (UniProt P35869); assay: ATG_Ahr_CIS: Attagene CIS-FACTORIAL HepG2 Assay for human Aryl Hydrocarbon Receptor (Ahr) (AID 2282930); conditions: HepG2 AhR cis-factorial reporter transcription; actives raise or lower the signal
Chain of Aryl hydrocarbon receptor (Homo sapiens) (P35869 whole entry, looked up): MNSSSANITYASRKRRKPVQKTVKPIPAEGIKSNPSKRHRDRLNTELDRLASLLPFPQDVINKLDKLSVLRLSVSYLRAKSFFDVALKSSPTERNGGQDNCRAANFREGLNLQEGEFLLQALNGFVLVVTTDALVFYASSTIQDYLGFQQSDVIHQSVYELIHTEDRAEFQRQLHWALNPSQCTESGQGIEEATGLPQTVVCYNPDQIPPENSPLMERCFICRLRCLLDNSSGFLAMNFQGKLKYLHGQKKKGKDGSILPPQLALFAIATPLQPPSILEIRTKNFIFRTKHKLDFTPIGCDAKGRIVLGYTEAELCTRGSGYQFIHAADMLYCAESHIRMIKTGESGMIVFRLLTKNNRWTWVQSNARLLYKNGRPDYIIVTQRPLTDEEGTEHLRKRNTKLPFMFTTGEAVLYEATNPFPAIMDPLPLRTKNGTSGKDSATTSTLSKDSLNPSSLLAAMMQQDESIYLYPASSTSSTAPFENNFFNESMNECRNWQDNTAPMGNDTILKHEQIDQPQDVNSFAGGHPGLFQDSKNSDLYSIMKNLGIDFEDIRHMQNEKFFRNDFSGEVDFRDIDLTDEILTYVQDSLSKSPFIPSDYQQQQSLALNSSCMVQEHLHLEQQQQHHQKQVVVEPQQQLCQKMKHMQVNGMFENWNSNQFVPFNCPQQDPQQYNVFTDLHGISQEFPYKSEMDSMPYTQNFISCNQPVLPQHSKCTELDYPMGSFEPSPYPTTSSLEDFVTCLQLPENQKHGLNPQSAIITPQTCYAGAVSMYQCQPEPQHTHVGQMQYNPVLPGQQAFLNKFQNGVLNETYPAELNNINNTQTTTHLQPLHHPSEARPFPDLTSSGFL
How it was run: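 Read-out: reporter mRNA quantified by RT-PCR with fluorescent primer extension and capillary electrophoresis. Human HepG2 liver cells carried transfected cis-promoter reporter units and were exposed to chemical for 24 h; gain or loss fitted relative to DMSO.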

[2] = ATG_AP_1_CIS: Attagene CIS-FACTORIAL HepG2 Assay for human Activator Protein 1 (AP-1) (AID 2282931); conditions: HepG2 Attagene cis-factorial AP-1 reporter mRNA; actives raise or lower the signal
How it was run: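 HepG2 cells transiently transfected with cis-element-driven multiplex reporter units; 24 h compound exposure. Reporter mRNA quantified by RT-PCR, FAM-labelled fragments resolved by capillary electrophoresis; bidirectional fit versus DMSO baseline.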

[3] = ATG_BRE_CIS: Attagene CIS-FACTORIAL HepG2 Assay for human Bone Morphogenetic Protein (BMP) Response Element (BRE) (AID 2282933); conditions: HepG2 BMP response element reporter, Attagene transcription factor profiling; actives raise or lower the signal
How it was run: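 Endogenous transcription factor activity read in transiently transfected HepG2 cells after 24 h chemical exposure. Bidirectional curve fitting against DMSO; readout is reporter transcript level by RT-PCR with capillary electrophoresis of labelled products.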

[4] = ATG_GLI_CIS: Attagene CIS-FACTORIAL HepG2 Assay for human Zinc Finger Protein GLI1 (AID 2282945); conditions: HepG2, Attagene cis-factorial reporter mRNA, GLI element; actives raise or lower the signal
How it was run: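 Transiently transfected HepG2 cells report endogenous transcription factor activity via cis-element-driven reporter units. After 24 h compound exposure, reporter mRNA was measured by RT-PCR with capillary electrophoresis; bidirectional fitting against DMSO baseline.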

[5] = molecular target: Paired box protein Pax-6 (Homo sapiens) (UniProt P26367); assay: ATG_Pax6_CIS: Attagene CIS-FACTORIAL HepG2 Assay for human Paired Box 6 (PAX6) (AID 2282956); conditions: HepG2 CIS-FACTORIAL PAX6 reporter transcription, RNA readout; actives raise or lower the signal
Chain of Paired box protein Pax-6 (Homo sapiens) (P26367 whole entry, looked up): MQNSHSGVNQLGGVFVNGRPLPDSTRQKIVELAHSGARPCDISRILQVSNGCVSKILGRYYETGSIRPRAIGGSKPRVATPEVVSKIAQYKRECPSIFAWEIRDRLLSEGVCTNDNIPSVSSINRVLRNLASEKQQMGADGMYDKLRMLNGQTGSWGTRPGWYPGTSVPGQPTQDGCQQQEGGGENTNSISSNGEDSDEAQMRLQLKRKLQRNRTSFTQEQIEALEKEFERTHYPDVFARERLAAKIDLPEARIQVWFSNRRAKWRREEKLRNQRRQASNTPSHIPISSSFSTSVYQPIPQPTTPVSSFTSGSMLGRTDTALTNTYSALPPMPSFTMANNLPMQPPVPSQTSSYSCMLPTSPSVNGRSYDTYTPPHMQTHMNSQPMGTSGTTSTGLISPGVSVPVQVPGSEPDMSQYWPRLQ
How it was run: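 After twenty-four hours of chemical exposure, transfected HepG2 cells are harvested for RNA. Cis-promoter reporter transcripts are amplified, fluorescently labelled and sized by capillary electrophoresis, with gain and loss of signal scored against DMSO.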

[6] = ATG_RORE_CIS: Attagene CIS-FACTORIAL HepG2 Assay for human RAR-related Orphan Receptor Element (RORE) (AID 2282959); conditions: HepG2 Attagene cis-factorial RORE reporter, mRNA; actives raise or lower the signal
How it was run: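 HepG2 cells transiently transfected with multiple cis-element reporter transcription units, exposed to chemical for 24 h. Reporter mRNA quantified by RT-PCR, 6-FAM primer-extension labeling, HpaI digestion and capillary electrophoresis; bidirectional fit versus DMSO baseline.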

[7] = ATG_TAL_CIS: Attagene CIS-FACTORIAL HepG2 Assay for human TAL Basal Promoter (AID 2282966); conditions: HepG2 Attagene cis-factorial TAL promoter reporter; actives raise or lower the signal;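 note: background control endpoint measuring basal TAL promoter reporter mRNA not a specific factor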
How it was run: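 RT-PCR plus capillary electrophoresis quantifies reporter mRNA induction in transiently transfected HepG2 cells after 24 h chemical treatment. DMSO serves as negative control and baseline for bidirectional fitting.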

[8] = ATG_TGFb_CIS: Attagene CIS-FACTORIAL HepG2 Assay for human Transforming Growth Factor (TGF) (AID 2282967); conditions: HepG2 Attagene CIS TGFb reporter, mRNA transcription; actives raise or lower the signal
How it was run: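 Endogenous TGFB1-linked transcription factor activity read as reporter mRNA via RT-PCR and capillary electrophoresis, 24 h after dosing transiently transfected HepG2 cells. Gain or loss of signal fitted relative to DMSO.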

[9] = ATG_VDRE_CIS: Attagene CIS-FACTORIAL HepG2 Assay for human Vitamin D Receptor Element (VDRE) (AID 2282968); conditions: HepG2 VDRE cis-reporter transcription, actives raise or lower the signal
How it was run: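 Cell-based multiplexed reporter format in human liver HepG2 cells, 24 h post-dose. Fluorescence from capillary electrophoresis of reporter cDNA gives the signal, with DMSO as negative control and baseline.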

[10] = molecular target: X-box-binding protein 1 (Homo sapiens) (UniProt P17861); assay: ATG_Xbp1_CIS: Attagene CIS-FACTORIAL HepG2 Assay for human X-box Binding Protein 1 (XBP1) (AID 2282972); conditions: HepG2 XBP1 cis-element reporter, Attagene multiplex; actives raise or lower the signal
Chain of X-box-binding protein 1 (Homo sapiens) (P17861 whole entry, looked up): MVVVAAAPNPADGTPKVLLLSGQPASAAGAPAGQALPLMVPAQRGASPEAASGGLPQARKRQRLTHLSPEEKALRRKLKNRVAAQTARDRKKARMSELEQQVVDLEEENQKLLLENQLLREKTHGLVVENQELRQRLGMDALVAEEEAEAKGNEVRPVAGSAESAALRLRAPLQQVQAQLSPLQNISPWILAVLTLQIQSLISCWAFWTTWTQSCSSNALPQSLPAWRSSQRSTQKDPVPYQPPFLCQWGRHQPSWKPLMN
How it was run: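 After a 24-hour chemical exposure of HepG2 cells carrying cis-regulated reporters, reporter mRNA levels are assessed. Quantification uses RT-PCR, 6-FAM labelling and capillary electrophoresis. Gain- or loss-of-signal is fitted against DMSO.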

[11] = ATG_M_32_TRANS: Attagene TRANS-FACTORIAL HepG2 Assay for M32 Transcription Factor (Internal Marker) (AID 2282984; active = hit-call score of the fitted dose curve at least 0.9, where 1 is the maximum;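 note: transcript level of a background control reporter unit measured by RT-PCR and capillary electrophoresis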); conditions: HepG2 Attagene TRANS M32 internal marker reporter
How it was run: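 Capillary electrophoresis of 6-FAM-labelled reporter fragments gives the signal; data fitted for gain over DMSO negative control. Source: HepG2 cells bearing transient multiple reporter transcription units, 24 h exposure.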

[12] = ATG_NFI_CIS: Attagene CIS-FACTORIAL HepG2 Assay for human Nuclear Factor I (NFI) (AID 2282989); conditions: HepG2 cis-regulatory reporter, NFI response element transcription; actives raise or lower the signal
How it was run: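 Reporter transcripts were measured by RT-PCR with fluorescent primer extension and capillary electrophoresis 24 h post-treatment. HepG2 cells carried transiently transfected cis-regulated reporter constructs reporting endogenous factor activity; gain or loss fitted against DMSO baseline.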

[13] = molecular target: Myc proto-oncogene protein (Homo sapiens) (UniProt P01106); assay: ATG_Myc_CIS: Attagene CIS-FACTORIAL HepG2 Assay for human Myelocytomatosis (Myc) Proto-Oncogene Transcription Factor (AID 2282990); conditions: HepG2, Attagene cis-reporter transcription factor activity; actives raise or lower the signal
Chain of Myc proto-oncogene protein (Homo sapiens) (P01106 whole entry, looked up, the tested form may be a part): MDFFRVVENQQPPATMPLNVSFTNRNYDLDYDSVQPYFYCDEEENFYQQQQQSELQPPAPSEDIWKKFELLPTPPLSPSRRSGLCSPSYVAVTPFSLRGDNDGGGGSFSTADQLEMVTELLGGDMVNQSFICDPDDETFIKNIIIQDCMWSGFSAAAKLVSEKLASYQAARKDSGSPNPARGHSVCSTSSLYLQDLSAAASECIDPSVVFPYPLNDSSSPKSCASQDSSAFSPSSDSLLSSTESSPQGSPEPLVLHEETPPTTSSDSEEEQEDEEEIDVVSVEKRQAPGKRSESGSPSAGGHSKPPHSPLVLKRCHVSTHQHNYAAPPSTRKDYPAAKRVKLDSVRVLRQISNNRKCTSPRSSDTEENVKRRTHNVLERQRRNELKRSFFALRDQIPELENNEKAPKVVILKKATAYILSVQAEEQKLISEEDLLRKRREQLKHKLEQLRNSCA
How it was run: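 Read-out: fluorescent reporter mRNA fragments resolved by capillary electrophoresis after RT-PCR. Human HepG2 liver cells carried transfected cis-element reporter units and were dosed for 24 h. Gain or loss of signal fitted relative to DMSO baseline.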

[14] = ATG_NF_kB_CIS: Attagene CIS-FACTORIAL HepG2 Assay for human Nuclear Factor Kappa B (NF-kB) (AID 2282991); conditions: HepG2 Attagene cis-factorial NF-kB reporter mRNA; actives raise or lower the signal
How it was run: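 HepG2 cells transiently transfected with multiplexed cis-element reporter units measuring endogenous transcription factor activity; reporter mRNA read 24 h after dosing by RT-PCR, fluorescent labelling, HpaI digestion and capillary electrophoresis. Bidirectional fit against DMSO baseline.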

[15] = ATG_NRF2_ARE_CIS: Attagene CIS-FACTORIAL HepG2 Assay for human Nuclear Factor Erythroid 2 Related Factor 2 (NFR2) response to Antioxidant Response Elements (ARE) (AID 2282992); conditions: HepG2 Attagene ARE/NRF2 reporter, transcription factor activity; actives raise or lower the signal;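 for AC50: reporter mRNA level measured by RT-PCR and capillary electrophoresis fluorescence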
How it was run: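 Cis-factorial assay: transfected HepG2 reporter library, 24 h dosing, mRNA readout via RT-PCR/CE; DMSO-referenced bidirectional analysis.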

[16] = ATG_Oct_MLP_CIS: Attagene CIS-FACTORIAL HepG2 Assay for human Octamer-Binding Transcription Factor (Oct) (AID 2282993); conditions: HepG2 Attagene cis-factorial Oct reporter, mRNA; actives raise or lower the signal
How it was run: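 Readout is reporter transcript level from RT-PCR with fluorescent primer extension and capillary electrophoresis, fitted in both directions against DMSO. Transfected HepG2 reporter units report endogenous factor activity after 24 h dosing.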

[17] = molecular target: Cellular tumor antigen p53 (Homo sapiens) (UniProt P04637); assay: ATG_p53_CIS: Attagene CIS-FACTORIAL HepG2 Assay for human p53 Transcription Factor (AID 2282994); conditions: HepG2 p53 cis-element reporter, Attagene mRNA; actives raise or lower the signal
Chain of Cellular tumor antigen p53 (Homo sapiens) (P04637 whole entry, looked up): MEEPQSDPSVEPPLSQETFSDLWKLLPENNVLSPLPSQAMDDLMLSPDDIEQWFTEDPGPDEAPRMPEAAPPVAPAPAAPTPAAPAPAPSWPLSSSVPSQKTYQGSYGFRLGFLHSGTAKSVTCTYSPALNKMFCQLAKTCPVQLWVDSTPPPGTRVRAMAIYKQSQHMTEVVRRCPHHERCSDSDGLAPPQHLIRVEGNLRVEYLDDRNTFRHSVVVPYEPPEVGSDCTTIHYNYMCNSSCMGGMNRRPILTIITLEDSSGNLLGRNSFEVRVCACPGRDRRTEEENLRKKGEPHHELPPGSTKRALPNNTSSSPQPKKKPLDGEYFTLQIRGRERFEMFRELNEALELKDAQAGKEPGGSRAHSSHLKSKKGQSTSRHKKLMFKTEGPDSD
How it was run: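 Using HepG2 hepatoma cells carrying cis-acting multiplexed reporters, mRNA induction is detected after a 24 h exposure. Gain- and loss-of-signal responses are fitted relative to DMSO-treated cells.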

[18] = molecular target: Peroxisome proliferator-activated receptor gamma (Homo sapiens) (UniProt P37231); assay: ATG_PPARg_TRANS: Attagene TRANS-FACTORIAL HepG2 Assay for human Peroxisome Proliferator-activated Receptor-gamma (PPARg) (AID 2283007; active = hit-call score of the fitted dose curve at least 0.9, where 1 is the maximum)
Chain of Peroxisome proliferator-activated receptor gamma (Homo sapiens) (P37231 whole entry, looked up, the tested form may be a part): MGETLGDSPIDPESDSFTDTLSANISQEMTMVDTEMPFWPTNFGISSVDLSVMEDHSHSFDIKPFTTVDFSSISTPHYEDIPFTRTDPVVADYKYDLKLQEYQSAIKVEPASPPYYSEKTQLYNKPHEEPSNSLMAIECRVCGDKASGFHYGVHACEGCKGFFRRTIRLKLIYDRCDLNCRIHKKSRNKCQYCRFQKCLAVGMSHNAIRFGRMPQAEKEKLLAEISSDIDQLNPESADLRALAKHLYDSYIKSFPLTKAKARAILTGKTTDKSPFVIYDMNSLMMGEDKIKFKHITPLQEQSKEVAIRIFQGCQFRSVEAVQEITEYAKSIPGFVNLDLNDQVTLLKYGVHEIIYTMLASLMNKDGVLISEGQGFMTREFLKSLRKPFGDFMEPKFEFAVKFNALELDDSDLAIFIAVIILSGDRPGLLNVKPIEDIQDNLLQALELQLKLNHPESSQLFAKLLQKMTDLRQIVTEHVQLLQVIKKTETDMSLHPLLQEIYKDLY
How it was run: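 HepG2 cells transiently transfected with multiplexed GAL4-UAS reporter units and exogenous chimeric NR-Gal4 proteins; reporter mRNA quantified after 24 h compound exposure by RT-PCR, fluorescent labelling, HpaI digestion and capillary electrophoresis; gain-of-signal fitted versus DMSO baseline.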

[19] = molecular target: Nuclear receptor subfamily 1 group I member 2 (Homo sapiens) (UniProt O75469); assay: ATG_PXR_TRANS: Attagene TRANS-FACTORIAL HepG2 Assay for human Pregnane X Receptor (PXR) (AID 2283008; active = hit-call score of the fitted dose curve at least 0.9, where 1 is the maximum)
Chain of Nuclear receptor subfamily 1 group I member 2 (Homo sapiens) (O75469 whole entry, looked up, the tested form may be a part): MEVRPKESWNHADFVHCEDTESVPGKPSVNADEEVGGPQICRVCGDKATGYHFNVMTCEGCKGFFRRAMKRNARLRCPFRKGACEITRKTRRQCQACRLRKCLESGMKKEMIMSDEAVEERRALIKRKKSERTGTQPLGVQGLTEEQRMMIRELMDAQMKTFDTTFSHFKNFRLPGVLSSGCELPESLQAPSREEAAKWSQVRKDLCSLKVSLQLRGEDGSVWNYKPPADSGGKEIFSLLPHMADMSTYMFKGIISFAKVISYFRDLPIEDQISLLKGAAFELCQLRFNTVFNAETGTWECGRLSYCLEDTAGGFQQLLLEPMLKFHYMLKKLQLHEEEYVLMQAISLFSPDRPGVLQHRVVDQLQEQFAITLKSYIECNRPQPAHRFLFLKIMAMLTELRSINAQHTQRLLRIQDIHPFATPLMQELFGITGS
How it was run: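 Fluorescence intensity of FAM-labelled, HpaI-digested reporter amplicons, separated by capillary electrophoresis, quantifies induction. HepG2 cells with PXR-Gal4 trans-reporter system were exposed 24 h; DMSO defines baseline.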

[20] = ATG_XTT_Cytotoxicity: Cytotoxicity Assessment in the Attagene TRANS-FACTORIAL HepG2 Assay (AID 2283584; active = hit-call score of the fitted dose curve at least 0.9, where 1 is the maximum)
How it was run: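 Viability endpoint from XTT after 24 h chemical exposure of reporter-transfected human HepG2 liver cells; signal loss fitted relative to DMSO negative control.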

Measured: AC50

C[C@]12CC[C@H](O)C[C@H]1CC[C@@H]1[C@@H]2C[C@@H](O)[C@]2(C)[C@@H](C3=CC(=O)OC3)CC[C@]12O
active: [2] 3.46 µM | [5] 0.513 µM | [7] 60.9 µM | [9] 2.08 µM | [10] 3.98 µM | [12] 2.61 µM | [16] 2.08 µM | [18] 1.87 µM
inactive: all other assays above

CC(C)C(=O)Cl
not listed: [5] | [6] | [18] | [19]
inactive: all other assays above

C=CCO
not listed: [6] | [9] | [18] | [19]
inactive: all other assays above

CNC(=N[N+](=O)[O-])NCC1CCOC1 (centres undefined)
not listed: [3] | [18] | [19]
inactive: all other assays above

CCCCOC(=O)CCC(=O)OCCCC
not listed: [2] | [8] | [9] | [14] | [18] | [19]
inactive: all other assays above

CC1CCCC1.[C-]#[O+].[C-]#[O+].[C-]#[O+].[Mn]
active: [1] 12.5 µM
not listed: [2] | [18]
inactive: all other assays above

O=[N+]([O-])c1cc([N+](=O)[O-])c2ccccc2c1
active: [1] 8.37 µM | [15] 3.1 µM | [18] 6.62 µM | [19] 9.2 µM
not listed: [2] | [11] | [20]
inactive: all other assays above

O=c1c2ccccc2c(=O)c2c1cc(Cl)c1[nH]c3c([nH]c12)c(Cl)cc1c(=O)c2ccccc2c(=O)c13
active: [1] 33.6 µM | [3] 26.1 µM | [18] 40.5 µM | [19] 10.1 µM
not listed: [2] | [4] | [5] | [11] | [14]
inactive: all other assays above

O=C(CCl)c1ccccc1
active: [2] 59.3 µM | [15] 8.04 µM | [17] 58.6 µM | [18] 16.4 µM
not listed: [3] | [5] | [11]
inactive: all other assays above

C[N+](=O)[O-]
not listed: [3] | [8] | [19] | [20]
inactive: all other assays above

O=S(=O)(c1ccccc1)c1ccccc1
active: [9] 31.4 µM | [19] 10.3 µM
not listed: [2] | [4] | [14] | [20]
inactive: all other assays above

O=S(=O)(O)O
not listed: [3] | [6] | [9] | [11] | [14] | [17] | [18]
inactive: all other assays above

CCC(=O)c1ccc(Cl)cc1
not listed: [2] | [5] | [8] | [17] | [18]
inactive: all other assays above

CN(C)C(=O)C(c1ccccc1)c1ccccc1
active: [19] 4.18 µM
not listed: [2] | [3]
inactive: all other assays above

CC(C)C#N
not listed: [2] | [9] | [17] | [19]
inactive: all other assays above
